Experimental findings from the supplement of paper PMC12636033 are described below.

± gives the standard deviation of the averaged measurements. Over roughly 33,000 sequences, “E-score (rank enrichment, -0.5 to 0.5)” has its median near -0.0068; the highest 2% begin near 0.24. This is one part of a sample in which the highest values are shown more often than they occur.

The experiment concerns muMax20 (Max(13-93) K31hArg/K57hArg, M65Nle). Description: PBM 8-mer E-score (E-score (rank enrichment, -0.5 to 0.5)); higher = stronger preferential binding. The procedure:
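Protein binding microarray (universal PBM chip covering all 10-mers in fixed probe flanks) with chemically synthesized human Max(13-93) bHLH-LZ analogs (not full-length Max) bearing noncanonical residues (hArg, Tha, Aib, Nle at 65) and aromatic Cys staples. Read-out per 8-mer (and its reverse complement): E-score (rank-based enrichment, -0.5 to 0.5) and Z-score of median probe intensity.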
Consider ACGTATCA, for which the “PBM 8-mer E-score” value is 0.243 ± 0.11.

Take CATTAGAA: the “PBM 8-mer E-score” value came to 0.0939 ± 0.015. As for GGTTACAC, the “PBM 8-mer E-score” value stood at 0.151 ± 0.076. Consider CTATAAAC, for which the “PBM 8-mer E-score” value worked out at 0.144 ± 0.0027. Take ACCGCGTA: the “PBM 8-mer E-score” value was 0.0588 ± 0.11.

For the sequence CCACGCGA, the “PBM 8-mer E-score” value amounted to 0.0738 ± 0.016. Turning to AGCCGGTC, the “PBM 8-mer E-score” value turned out to be -0.295 ± 0.086. Then AGTGTGAA, with 0.254 ± 0.011; and ACCGATCC, with -0.277 ± 0.0028; and ACCAATTA, with 0.247 ± 0.095.

Take ATTGTATC: the “PBM 8-mer E-score” value came out at 0.304 ± 0.027. Next, GGCGTACA: -0.082 ± 0.02; CCAATTTA: 0.131 ± 0.034. As to TATAAACA, the “PBM 8-mer E-score” value was 0.234 ± 0.022. Consider CTATTAGA, for which the “PBM 8-mer E-score” value is -0.0357 ± 0.074.

With AACACATG, the “PBM 8-mer E-score” value turned out to be 0.317 ± 0.053. For ATACTAAA, the “PBM 8-mer E-score” value was 0.242 ± 0.038. Next, TCACCGCA: -0.0327 ± 0.14. ATATAAGA: the “PBM 8-mer E-score” value is 0.262 ± 0.064. On to AGAATATC, for which the “PBM 8-mer E-score” value is 0.129 ± 0.027.

For CTATATAA, the “PBM 8-mer E-score” value was 0.165 ± 0.12.

For the sequence ACCAGCCC, the “PBM 8-mer E-score” value was -0.112 ± 0.14.

On to CAACCGAC, for which the “PBM 8-mer E-score” value stood at 0.0428 ± 0.061. With AATATTCC, the “PBM 8-mer E-score” value was 0.149 ± 0.012.

As for TCTATCAA, the “PBM 8-mer E-score” value was 0.184 ± 0.099. For GACGGGGA, the “PBM 8-mer E-score” value came out at -0.043 ± 0.026. In the case of AAAAAGAT, the “PBM 8-mer E-score” value was determined as 0.24 ± 0.03. In the case of ATACAAAA, the “PBM 8-mer E-score” value was determined as 0.305 ± 0.0098. With ACATGCAT, the “PBM 8-mer E-score” value came out at 0.294 ± 0.053. For the sequence GCATGTAC, the “PBM 8-mer E-score” value is 0.15 ± 0.081. As for TAACGTGA, the “PBM 8-mer E-score” value was determined as 0.101 ± 0.052. For ACGTGCAC, the “PBM 8-mer E-score” value came out at 0.334 ± 0.11.

Turning to ATGCCCAG, the “PBM 8-mer E-score” value was -0.219 ± 0.063. Take ACATCACT: the “PBM 8-mer E-score” value was 0.245 ± 0.095. For the sequence ATACAAGA, the “PBM 8-mer E-score” value is 0.0614 ± 0.015. ATACACAG: the “PBM 8-mer E-score” value was 0.0766 ± 0.089. Then ATTAAGTG, with 0.148 ± 0.031; and AACATATG, with 0.136 ± 0.027. Then ATAATTAT, with 0.276 ± 0.0028. With GGAATATA, the “PBM 8-mer E-score” value was 0.0712 ± 0.077. For ATAAAGTC, the “PBM 8-mer E-score” value came to 0.239 ± 0.082. As for ACGTGTGC, the “PBM 8-mer E-score” value stood at 0.297 ± 0.087.

On to CCATCAGC, for which the “PBM 8-mer E-score” value came to -0.0581 ± 0.017. For the sequence TAGATACA, the “PBM 8-mer E-score” value stood at 0.143 ± 0.12. For CTACCAAC, the “PBM 8-mer E-score” value amounted to 0.118 ± 0.079. As for AAAAGACA, the “PBM 8-mer E-score” value came to 0.237 ± 0.011. CGATATAA: the “PBM 8-mer E-score” value was determined as 0.267 ± 0.016. For CGGCGTCC, the “PBM 8-mer E-score” value amounted to -0.114 ± 0.047. In the case of ACCATGTC, the “PBM 8-mer E-score” value was 0.0641 ± 0.067. For the sequence GGCACGAC, the “PBM 8-mer E-score” value was 0.0476 ± 0.078. As for CCCTTTCG, the “PBM 8-mer E-score” value was -0.143 ± 0.066. For AATTGGGT, the “PBM 8-mer E-score” value is 0.181 ± 0.051.

AAGGCCGT: the “PBM 8-mer E-score” value worked out at 0.278 ± 0.095. As to CGAGCCGA, the “PBM 8-mer E-score” value came to -0.153 ± 0.036. On to CTACTATA, for which the “PBM 8-mer E-score” value came to 0.249 ± 0.062. Take AGCACGCA: the “PBM 8-mer E-score” value came out at 0.00177 ± 0.16. In the case of ATGCTCAA, the “PBM 8-mer E-score” value came to 0.0249 ± 0.035. Consider ACTATAGG, for which the “PBM 8-mer E-score” value was 0.0643 ± 0.011. For the sequence CCTAGACA, the “PBM 8-mer E-score” value is -0.0468 ± 0.14. Then AGAGAACC, with -0.143 ± 0.11. As for AAGATAAG, the “PBM 8-mer E-score” value was 0.15 ± 0.031.

Take CGCGTTAG: the “PBM 8-mer E-score” value worked out at -0.0996 ± 0.017. In the case of ATACTTCA, the “PBM 8-mer E-score” value came out at 0.0693 ± 0.032.

In the case of ATGGGATC, the “PBM 8-mer E-score” value was 0.0291 ± 0.075. Turning to TAACTTGA, the “PBM 8-mer E-score” value came out at 0.033 ± 0.066. Consider GAGATACA, for which the “PBM 8-mer E-score” value is -0.0288 ± 0.04. On to CCACTGAC, for which the “PBM 8-mer E-score” value is -0.169 ± 0.032.

With ATCCTTTG, the “PBM 8-mer E-score” value was 0.0245 ± 0.09. For ACCAGTTG, the “PBM 8-mer E-score” value came out at -0.0933 ± 0.12.

As for AAGACCCT, the “PBM 8-mer E-score” value was 0.0269 ± 0.086. In the case of ATTCAGCA, the “PBM 8-mer E-score” value is 0.076 ± 0.071. Turning to ACGTGGTG, the “PBM 8-mer E-score” value was determined as 0.336 ± 0.015. For the sequence CAAAGCTG, the “PBM 8-mer E-score” value is 0.0952 ± 0.083. For AAAGCTGG, the “PBM 8-mer E-score” value turned out to be 0.0179 ± 0.046.

Consider TGCGAACA, for which the “PBM 8-mer E-score” value came out at 0.109 ± 0.11.

With AATAGGTG, the “PBM 8-mer E-score” value was 0.119 ± 0.0048. Regarding CATACACG, the “PBM 8-mer E-score” value worked out at 0.166 ± 0.029. Turning to CAGTTAGG, the “PBM 8-mer E-score” value was determined as 0.0928 ± 0.049. On to CTAATATA, for which the “PBM 8-mer E-score” value stood at 0.214 ± 0.0087. For CCGGTGAC, the “PBM 8-mer E-score” value is -0.252 ± 0.12. Next, GCAATAAA: 0.0786 ± 0.0037; CACATACC: -0.0465 ± 0.058; GTATTGAA: 0.209 ± 0.047. On to GCATATGA, for which the “PBM 8-mer E-score” value stood at 0.186 ± 0.04. Take AATCACCA: the “PBM 8-mer E-score” value is 0.133 ± 0.014. With ACATGCGC, the “PBM 8-mer E-score” value was 0.17 ± 0.0097.

Regarding ACAAACCC, the “PBM 8-mer E-score” value was found to be 0.11 ± 0.054. Regarding ACTTGATG, the “PBM 8-mer E-score” value is 0.0184 ± 0.013.
